In PubChem BioAssay:
Activity calls are given as the source filed them. Unless noted, no rule for the calls is given here.

Legend:
[1] = HepG2 liver cancer cell viability effects, profiling panel, resazurin fluorescence, 24 h, PK04 Diversity Set (AID 1172); conditions: higher = more signal; also: test concentration not given here
[2] = basal S. cerevisiae growth modulation, no modifier, primary screen, OD600, strain BY4716, 24 h, basal condition (AID 1173); conditions: OD600, 24 h, higher = more signal, called active from +8 up or from −8 down
[3] = MM1S myeloma cell viability, profiling panel, resazurin fluorescence, basal, 24 h, PK04 Diversity Set (AID 1174); conditions: higher = more signal, called active from +8 up or from −8 down;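 also: MM1S multiple myeloma cell line; test concentration not given here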
[4] = biological target: Dihydroorotate dehydrogenase (quinone), mitochondrial (Plasmodium falciparum (isolate 3D7)) (UniProt Q08210); assay: PfDHODH enzyme inhibitors, primary screen, biochemical, C-terminal His tag, absorbance 600 nm (AID 1175); conditions: DCIP absorbance 600 nm, higher = more signal, called active from +8 up or from −8 down;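 also: recombinant parasite enzyme with a five histidine tag at its C terminus; test concentration not given here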
[5] = P. aeruginosa biofilm formation inhibitors, primary screen, strain PAO1, LB-PBS medium, absorbance 600 nm (AID 1176); also: test concentration not given here; conditions: P. aeruginosa PAO1 growth/biofilm, A600, 12 h; higher = more signal
[6] = S. cerevisiae RM11-1a growth modifiers, primary screen, strain RM11-1a, OD600, basal, 24 h (AID 1177); conditions: OD600, 24 h, higher = more signal, called active from +8 up or from −8 down;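 also: cultures grown under basal conditions with no added stressor; test concentration not given here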
[7] = E. coli acrAB mutant growth effects, primary screen, E. coli filamentation inducers, strain DRC39, OD650, 24 h (AID 1178); conditions: higher = more signal, called active from +8 up or from −8 down;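 also: growth measured as culture turbidity by optical density at 650 nm; test concentration not given here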
[8] = E. coli acrAB mutant growth effects, primary screen, E. coli filamentation inducers, strain DRC39, OD650, 48 h (AID 1179);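 also: screen aims at cell division blockers that make cells filament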; conditions: E. coli DRC39 delta-acrAB growth, higher = more signal, called active from +8 up or from −8 down
[9] = RPMI8226 myeloma cell viability, profiling panel, resazurin fluorescence, basal, 24 h, PK04 Diversity Set (AID 1180); conditions: higher = more signal;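 also: RPMI8826 multiple myeloma cell line at 5000 cells per well; test concentration not given here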
[10] = biological target: E3 ubiquitin-protein ligase XIAP (Homo sapiens) (UniProt P98170); assay: XIAP binders, primary screen, biophysical, small-molecule microarray, fluorescence 635 nm (AID 1181); conditions: small-molecule microarray binding, higher = more signal;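 also: score merges 667 nm emission and signal to noise over triplicate slides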
Chain of E3 ubiquitin-protein ligase XIAP (Homo sapiens) (P98170 whole entry, looked up): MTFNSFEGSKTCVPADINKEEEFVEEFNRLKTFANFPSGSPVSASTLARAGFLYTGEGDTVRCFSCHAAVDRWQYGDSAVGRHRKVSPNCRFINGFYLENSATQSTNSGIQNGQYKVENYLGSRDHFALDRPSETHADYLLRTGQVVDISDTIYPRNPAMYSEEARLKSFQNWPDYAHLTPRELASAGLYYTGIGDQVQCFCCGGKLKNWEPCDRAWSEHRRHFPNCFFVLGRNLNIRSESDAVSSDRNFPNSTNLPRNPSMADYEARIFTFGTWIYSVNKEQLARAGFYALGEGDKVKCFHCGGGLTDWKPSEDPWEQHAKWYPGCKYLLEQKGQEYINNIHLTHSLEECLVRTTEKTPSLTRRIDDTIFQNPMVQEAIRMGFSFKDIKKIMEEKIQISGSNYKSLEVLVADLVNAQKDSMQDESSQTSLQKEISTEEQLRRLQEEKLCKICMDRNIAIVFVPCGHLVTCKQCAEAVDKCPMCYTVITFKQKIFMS

Chain of Dihydroorotate dehydrogenase (quinone), mitochondrial (Plasmodium falciparum (isolate 3D7)) (Q08210 whole entry, looked up): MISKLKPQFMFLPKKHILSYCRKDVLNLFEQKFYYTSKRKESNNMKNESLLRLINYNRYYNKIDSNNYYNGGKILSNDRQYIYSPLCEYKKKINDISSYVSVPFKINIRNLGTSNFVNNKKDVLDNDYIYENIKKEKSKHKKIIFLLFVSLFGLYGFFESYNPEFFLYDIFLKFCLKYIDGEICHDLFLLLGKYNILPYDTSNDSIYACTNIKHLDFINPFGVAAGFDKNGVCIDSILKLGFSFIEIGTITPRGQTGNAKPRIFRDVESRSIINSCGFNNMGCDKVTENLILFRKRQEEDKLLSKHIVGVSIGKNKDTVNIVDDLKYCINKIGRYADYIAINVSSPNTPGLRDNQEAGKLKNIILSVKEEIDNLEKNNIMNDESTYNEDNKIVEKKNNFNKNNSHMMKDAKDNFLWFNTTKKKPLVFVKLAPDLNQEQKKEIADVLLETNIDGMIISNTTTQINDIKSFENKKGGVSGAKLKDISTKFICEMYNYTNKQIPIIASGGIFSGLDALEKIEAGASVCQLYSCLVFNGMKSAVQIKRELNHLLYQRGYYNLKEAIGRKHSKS

SMILES | z-score [1] | z-score [2] | z-score [3] | composite z-score [4] | z-score [5] | z-score [6] | z-score [7] | z-score [8] | z-score [9] | composite z-score [10]
Cc1ccc(S[C@]2(C(=O)NC(C)C)CC(=O)N(C(C)C)[C@@H]2c2ccc(CO)cc2I)cc1 | 0.197 | -2.15 (inactive) | -0.463 (inactive) | 0.0738 (inactive) | 0.444 (inactive) | -0.471 (inactive) | 0.882 (inactive) | -0.0992 (inactive) | -1.72 | 0.158
O=c1cccc(-c2ccc(F)cc2)o1 | 0.0278 | -0.576 (inactive) | 0.306 (inactive) | -0.555 (inactive) | -0.088 (inactive) | 0.18 (inactive) | -0.561 (inactive) | -0.165 (inactive) | -0.739 | -0.167
COCCOC(=O)N1C(=O)[C@@]2(c3cc(C#CCC(C(=O)OC)C(=O)OC)ccc31)[C@H](c1ccc(O)cc1)N1[C@H](c3ccccc3)[C@H](c3ccccc3)OC(=O)[C@H]1[C@@H]2C(=O)NC[C@H](O)c1ccccc1 | 1.78 | -0.149 (inactive) | 0.6 (inactive) | 0.407 (inactive) | -0.489 (inactive) | 0.592 (inactive) | 0.416 (inactive) | -0.228 (inactive) | -2.51 | -0.187
COCCCNC(=O)[C@@H]1c2ccccc2C(=O)N(C2Cc3ccccc3C2)[C@H]1c1ccc(CO)cc1 | -0.138 | -0.483 (inactive) | 0.354 (inactive) | -0.774 (inactive) | 0.388 (inactive) | -0.344 (inactive) | 0.722 (inactive) | 0.468 (inactive) | 0.653 | -0.169
O=C1C2C=CC(C(O)C=Cc3ccc([N+](=O)[O-])cc3)N(Nc3ccccc3)C2C(=O)N1c1ccccc1 (stereo not given) | -0.392 | -2.88 (inactive) | -1.44 (inactive) | -0.162 (inactive) | 1.1 (inactive) | -0.0358 (inactive) | -0.125 (inactive) | 0.242 (inactive) | 0.185 | -0.0103
COc1ccc(C#Cc2ccc3c(c2)[C@]2(C(=O)N3)[C@H](C(=O)N3CCCCCCC3)[C@H]3C(=O)O[C@H](c4ccccc4)[C@H](c4ccccc4)N3[C@@H]2c2ccc(O)cc2)cc1 | 0.629 | 0.299 (inactive) | 0.697 (inactive) | -8.52 (active) | 1.19 (inactive) | 0.136 (inactive) | -0.45 (inactive) | -0.601 (inactive) | 0.428 | -0.0149
O=C1N[C@@H](Cc2ccccc2)C(=O)N2[C@@H]1C[C@@H](C(=O)O)[C@H]2c1ccc(O)cc1 | -0.425 | -1.14 (inactive) | 0.746 (inactive) | -0.708 (inactive) | -0.13 (inactive) | -0.319 (inactive) | -0.143 (inactive) | -0.803 (inactive) | 0.0674 | 0.0518
COC(=O)[C@@]1(Cc2ccccc2CN=[N+]=[N-])N=C(c2ccc(OCCCO)cc2)O[C@H]1c1ccccc1 | -2.6 | 0.797 (inactive) | -5.44 (inactive) | 1.09 (inactive) | 1.83 (inactive) | 2.81 (inactive) | 0.759 (inactive) | -0.783 (inactive) | -6.08 | 0.162
CC(C)=CCCC(C)=CC(O)C1C=CC2C(=O)N(c3ccccc3)C(=O)C2N1Nc1ccccc1F (stereo not given) | 0.856 | -1.18 (inactive) | 0.47 (inactive) | -0.323 (inactive) | 0.505 (inactive) | -0.54 (inactive) | 0.131 (inactive) | 0.739 (inactive) | 1.22 | -0.21
COCCOC(=O)N1C(=O)[C@@]2(c3cc(C#CC4=CCCCC4)ccc31)[C@H](c1ccc(O)cc1)N1[C@H](c3ccccc3)[C@H](c3ccccc3)OC(=O)[C@H]1[C@@H]2C(=O)NC[C@H](O)c1ccccc1 | -1.35 | 0.237 (inactive) | -2.48 (inactive) | -0.495 (inactive) | 1.29 (inactive) | 1.94 (inactive) | -0.396 (inactive) | 0.478 (inactive) | -2.55 | 0.0471
CC(=O)n1cc(C(O)C2C=CC3C(=O)N(c4ccccc4)C(=O)C3N2Nc2ccc(C(C)C)cc2)c2ccccc21 (stereo not given) | -1.41 | -2.33 (inactive) | -1.12 (inactive) | 0.708 (inactive) | 1.44 (inactive) | 1.36 (inactive) | -0.0648 (inactive) | -0.0683 (inactive) | -1.06 | 0.0072
COc1ccc(C(=O)Nc2cccc(CN3C(=O)[C@]4(O[C@H](CCn5cc([C@H](O)c6ccccc6)nn5)[C@@H]([Si](C)(C)c5ccc(OC)cc5)[C@@H]4C)c4ccccc43)c2)cc1 | -2.58 | -1.18 (inactive) | -5.94 (inactive) | -0.512 (inactive) | 1.86 (inactive) | 0.99 (inactive) | -0.409 (inactive) | -0.389 (inactive) | -5.61 | 0.0589
O=C1C2C=CC(C(O)c3ccc4c(c3)OCO4)N(Nc3ccccc3)C2C(=O)N1c1ccccc1 (stereo not given) | -0.0551 | 0.939 (inactive) | -0.793 (inactive) | 0.0433 (inactive) | 0.338 (inactive) | 0.581 (inactive) | -0.0005 (inactive) | -0.387 (inactive) | -0.827 | -0.0524
CN1C(=O)[C@@]2(Cc3ccccc3)N=C(c3ccc(OCCCO)cc3)O[C@H]2c2ccccc21 | -0.286 | -6.2 (inactive) | -2.4 (inactive) | 0.271 (inactive) | 1.14 (inactive) | 0.202 (inactive) | 0.432 (inactive) | 0.514 (inactive) | -1.99 | 0.283
O=C(O)[C@H]1C[C@H]2C(=O)N[C@@H](Cc3ccccc3)C(=O)N2[C@H]1c1cccc(OCCO)c1 | 1.02 | -1.46 (inactive) | 0.912 (inactive) | -1.98 (inactive) | -0.295 (inactive) | -0.655 (inactive) | -0.688 (inactive) | 0.214 (inactive) | 0.889 | -0.0323
CCOC(=O)C1=CCC(c2ccccc2)N(S(=O)(=O)c2ccc([N+](=O)[O-])cc2)C1 (stereo not given) | 0.21 | 1.36 (inactive) | -1.12 (inactive) | 0.243 (inactive) | -0.0196 (inactive) | 0.993 (inactive) | -0.495 (inactive) | 0.0062 (inactive) | -0.927 | -0.113
CO[C@H]1O[C@H](CO)[C@@H](OC(=O)CCc2ccccc2)[C@H](OC(=O)c2cc3ccccc3[nH]2)[C@H]1OC(=O)c1cc2ccccc2[nH]1 | -1.4 | -1.14 (inactive) | -2.09 (inactive) | -1.62 (inactive) | 1.38 (inactive) | 0.033 (inactive) | 0.367 (inactive) | 1.2 (inactive) | -2.49 | -0.156
CC=CC(O)C1C=CC2C(=O)NC(=O)C2N1Nc1ccccn1 (stereo not given) | -1.45 | 0.866 (inactive) | -0.949 (inactive) | 0.434 (inactive) | 0.667 (inactive) | 1.83 (inactive) | -0.837 (inactive) | 0.272 (inactive) | -0.349 | -0.031
O=C1NC(=O)C2C1C=CC(C(O)c1ccccn1)N2Nc1ccc(Cl)cc1Cl (stereo not given) | -1.08 | -4.1 (inactive) | -0.837 (inactive) | -0.0894 (inactive) | 0.931 (inactive) | 0.351 (inactive) | -0.587 (inactive) | -0.534 (inactive) | -1.82 | -0.131
[N-]=[N+]=Nc1ccccc1C[C@]1(C(=O)O)N=C(c2ccc(OCCCO)cc2)O[C@H]1c1ccccc1N=[N+]=[N-] | 0.675 | -2.36 (inactive) | -0.0953 (inactive) | 0.463 (inactive) | 1.13 (inactive) | -0.296 (inactive) | 2.43 (inactive) | 0.76 (inactive) | -0.215 | -0.145
O=C1C2C=CC(C(O)c3cccc(O)c3)N(Nc3ccccc3)C2C(=O)N1c1ccccc1 (stereo not given) | -0.491 | -0.774 (inactive) | -1.05 (inactive) | -0.791 (inactive) | 0.67 (inactive) | 0.196 (inactive) | -0.0671 (inactive) | 0.0995 (inactive) | -0.985 | -0.0806
CCOC(=O)C[C@H]1[C@H](OC(=O)c2ccc(-c3ccccc3)cc2)[C@@H](NC(=O)Cc2ccc(OC)cc2)c2cc(OCCCO)ccc2N1C(=O)Cc1ccc(OC)cc1 | -0.0383 | 0.574 (inactive) | 0.796 (inactive) | 0.593 (inactive) | 0.149 (inactive) | 1.78 (inactive) | 1.01 (inactive) | 0.622 (inactive) | 0.643 | -0.0118
